Laboratory results reported in PubChem BioAssay (NCATS).
A number with no mark means an inactive call. For some assays here: Entries with a potency or affinity are not part of this list. Activity calls are given as the source filed them. How the calls were made is not given here.

Columns and labels:
[1] = Ebola virus entry assay, green fluorescence channel
[2] = Ebola virus entry assay, blue channel fluorescence
[3] = Ebola virus entry assay, ratio channel
[4] = Ebola virus entry assay, green channel fluorescence
[5] = Ebola virus entry assay, reporter ratio channel; Channel type: primary
Wherever efficacy is given: 0% is about no effect.

Q: With CN1CCN(c2cc3c(cc2F)c(=O)c(C(=O)O)cn3-c2ccc(F)cc2)CC1 as the compound, how does the efficacy [1] read?
A: 8.5%

Q: And the outcome [2]?
A: inactive

Q: What about the outcome [3] of the same compound?
A: inactive

Q: What about the outcome [4] of the same compound?
A: inactive

Q: And the outcome [5]?
A: inactive

Q: Which efficacy [1] does the source give for CCc1cc2cc(OC)c(OC)cc2c(Cc2ccccc2)n1 here?
A: 32.1%

Q: And the AC50 [2]?
A: 25.1 µM (active)

Q: What about the outcome [3] of the same compound?
A: inactive

Q: And the outcome [4]?
A: inactive

Q: And the AC50 [5]?
A: 31.6 µM (active)

Q: Which results are given for CC(=O)Oc1ccc(C(c2ccc(OC(C)=O)cc2)c2ccccn2)cc1?
A: efficacy [1]: -19%; outcome [2]: inactive; outcome [3]: inactive; outcome [4]: inactive; outcome [5]: inactive

Q: With CC1=C(C(=O)O)N2C(=O)[C@@H](NC(=O)[C@H](N)C3=CCC=CC3)[C@H]2SC1 as the compound, how does the efficacy [1] read?
A: -21.8%

Q: What about the outcome [2] of the same compound?
A: inactive

Q: And the outcome [3]?
A: inactive

Q: What about the outcome [4] of the same compound?
A: inactive

Q: And the outcome [5]?
A: inactive

Q: Which results are given for CCOC(=O)c1c(N)sc2c1CCN(Cc1ccccc1)C2?
A: efficacy [1]: 21.5%; outcome [2]: inactive; outcome [3]: inactive; outcome [4]: inactive; outcome [5]: inactive

Q: Which efficacy [1] does the source give for CCc1cc(OC)c(C[C@H](C)N)cc1OC here?
A: 38.5%

Q: What about the AC50 [2] of the same compound?
A: 22.4 µM (active)

Q: And the AC50 [3]?
A: 25.1 µM (active)

Q: And the outcome [4]?
A: inactive

Q: And the AC50 [5]?
A: 25.1 µM (active)

Q: What does the source list for Cc1cccc(OCC(O)CNC(C)(C)C)c1C (stereo not given)?
A: efficacy [1]: -12.5%; AC50 [2]: 39.8 µM (active); outcome [3]: inactive; outcome [4]: inactive; AC50 [5]: 39.8 µM (active)

Q: Which results are given for Cc1cc(CC(=O)O)n(C)c1C(=O)c1ccc(Cl)cc1?
A: efficacy [1]: 24%; outcome [2]: inactive; outcome [3]: inactive; outcome [4]: inactive; outcome [5]: inactive

Q: What does the source list for Nc1ccc(N=Nc2ccccc2)c(N)n1?
A: efficacy [1]: -23.7%; AC50 [2]: 39.8 µM (active); outcome [3]: inactive; outcome [4]: inactive; AC50 [5]: 39.8 µM (active)

Q: Which efficacy [1] does the source give for CC(C)n1nc(-c2cc3cc(O)ccc3[nH]2)c2c(N)ncnc21 here?
A: 37.9%

Q: And the AC50 [2]?
A: 2.82 µM (active)

Q: What about the AC50 [3] of the same compound?
A: 2.24 µM (active)

Q: What about the outcome [4] of the same compound?
A: inactive

Q: What about the AC50 [5] of the same compound?
A: 2.24 µM (active)

Q: For CCCCC1C(=O)N(c2ccccc2)N(c2ccccc2)C1=O, which efficacy [1] is on record?
A: -25%

Q: And the outcome [2]?
A: inactive

Q: And the outcome [3]?
A: inactive

Q: And the outcome [4]?
A: inactive

Q: What about the outcome [5] of the same compound?
A: inactive

Q: Which efficacy [1] does the source give for C[C@]12CC[C@@H]3c4ccc(O)cc4CC[C@H]3[C@@H]1CCC2=O here?
A: 55%

Q: And the AC50 [2]?
A: 3.55 µM (active)

Q: What about the AC50 [3] of the same compound?
A: 10 µM (active)

Q: And the outcome [4]?
A: inactive

Q: What about the AC50 [5] of the same compound?
A: 10 µM (active)

Q: With C#C[C@]1(OC(C)=O)CC[C@H]2[C@@H]3CCC4=C/C(=N/O)CC[C@@H]4[C@H]3CC[C@@]21CC as the compound, how does the efficacy [1] read?
A: -27.8%

Q: And the AC50 [2]?
A: 39.8 µM (active)

Q: What about the outcome [3] of the same compound?
A: inactive

Q: And the outcome [4]?
A: inactive

Q: What about the AC50 [5] of the same compound?
A: 39.8 µM (active)

Q: Which efficacy [1] does the source give for CN(C)C(=S)SSC(=S)N(C)C here?
A: -47%

Q: What about the AC50 [2] of the same compound?
A: 1.26 µM (active)

Q: What about the AC50 [3] of the same compound?
A: 1.26 µM (active)

Q: And the outcome [4]?
A: inactive

Q: What about the AC50 [5] of the same compound?
A: 1.26 µM (active)

Q: Which efficacy [1] does the source give for C=CC[N+]1([C@H]2C[C@H]3[C@@H]4CC[C@H]5C[C@H](OC(C)=O)[C@@H](N6CCCCC6)C[C@]5(C)[C@H]4CC[C@]3(C)[C@H]2OC(=O)CC)CCCCC1 here?
A: 47.7%

Q: And the AC50 [2]?
A: 14.1 µM (active)

Q: What about the outcome [3] of the same compound?
A: inactive

Q: And the outcome [4]?
A: inactive

Q: And the AC50 [5]?
A: 28.2 µM (active)

Q: Which results are given for C[C@]12CC[C@@H]3c4ccc(O)cc4CC[C@H]3[C@@H]1C[C@@H](O)[C@@H]2O?
A: efficacy [1]: -24.2%; AC50 [2]: 20 µM (active); outcome [3]: inactive; outcome [4]: inactive; AC50 [5]: 35.5 µM (active)

Q: Which efficacy [1] does the source give for CCCOc1ccc(C(=O)OCCN(CC)CC)cc1N here?
A: 35%

Q: What about the AC50 [2] of the same compound?
A: 39.8 µM (active)

Q: What about the AC50 [3] of the same compound?
A: 22.4 µM (active)

Q: And the outcome [4]?
A: inactive

Q: What about the AC50 [5] of the same compound?
A: 22.4 µM (active)

Q: Which efficacy [1] does the source give for Cc1cc(N)c2cc(NC(=O)Nc3ccc4nc(C)cc(N)c4c3)ccc2n1 here?
A: 18%

Q: And the AC50 [2]?
A: 22.4 µM (active)

Q: And the AC50 [3]?
A: 20 µM (active)

Q: And the outcome [4]?
A: inactive

Q: And the AC50 [5]?
A: 20 µM (active)

Q: For O=c1[nH]sc2cc(Cl)ccc12, which efficacy [1] is on record?
A: -42.1%

Q: What about the AC50 [2] of the same compound?
A: 39.8 µM (active)

Q: And the outcome [3]?
A: inactive

Q: And the outcome [4]?
A: inactive

Q: What about the AC50 [5] of the same compound?
A: 39.8 µM (active)

Q: What does the source list for COc1ccc(CN2CCN(C(c3ccc(F)cc3)c3ccc(F)cc3)CC2)c(OC)c1OC?
A: efficacy [1]: 25.5%; AC50 [2]: 7.08 µM (active); AC50 [3]: 10 µM (active); outcome [4]: inactive; AC50 [5]: 10 µM (active)

Q: For CO[C@]1(NC(=O)CSC(F)F)C(=O)N2C(C(=O)O)=C(CSc3nnnn3CCO)CO[C@H]21, which efficacy [1] is on record?
A: -28.6%

Q: What about the outcome [2] of the same compound?
A: inactive

Q: And the outcome [3]?
A: inactive

Q: What about the outcome [4] of the same compound?
A: inactive

Q: And the outcome [5]?
A: inactive

Q: Which efficacy [1] does the source give for O=C(Nc1ncc([N+](=O)[O-])s1)c1cccs1 here?
A: -37.9%

Q: What about the outcome [2] of the same compound?
A: inactive

Q: And the outcome [3]?
A: inactive

Q: What about the outcome [4] of the same compound?
A: inactive

Q: What about the outcome [5] of the same compound?
A: inactive

Q: What does the source list for C=CCOc1cc(Cl)ccc1C(=O)NCCN(CC)CC?
A: efficacy [1]: -28.4%; AC50 [2]: 14.1 µM (active); AC50 [3]: 15.8 µM (active); outcome [4]: inactive; AC50 [5]: 15.8 µM (active)

Q: Which efficacy [1] does the source give for COc1ccc(OC)c(CC(C)N)c1 (stereo not given) here?
A: 40.3%

Q: What about the AC50 [2] of the same compound?
A: 31.6 µM (active)

Q: And the outcome [3]?
A: inactive

Q: What about the outcome [4] of the same compound?
A: inactive

Q: What about the AC50 [5] of the same compound?
A: 31.6 µM (active)

Q: With CCCCCCCCCCCCCCCCC(C(=O)O)C(O)(CC(=O)O)C(=O)O (stereo not given) as the compound, how does the efficacy [1] read?
A: -32%

Q: And the outcome [2]?
A: inactive

Q: And the outcome [3]?
A: inactive

Q: And the outcome [4]?
A: inactive

Q: What about the outcome [5] of the same compound?
A: inactive

Q: Which efficacy [1] does the source give for Clc1ccc(Nc2nnc(Cc3ccncc3)c3ccccc23)cc1 here?
A: -25.3%

Q: And the AC50 [2]?
A: 15.8 µM (active)

Q: And the outcome [3]?
A: inactive

Q: What about the outcome [4] of the same compound?
A: inactive

Q: What about the AC50 [5] of the same compound?
A: 31.6 µM (active)

Q: Which efficacy [1] does the source give for Cc1cccc(N(C)C(=S)Oc2ccc3ccccc3c2)c1 here?
A: 22.5%

Q: What about the AC50 [2] of the same compound?
A: 25.1 µM (active)

Q: What about the AC50 [3] of the same compound?
A: 25.1 µM (active)

Q: And the outcome [4]?
A: inactive

Q: And the AC50 [5]?
A: 25.1 µM (active)

Q: For CC(C)=CCOc1ccc(/C=C/C(=O)c2ccc(OCC=C(C)C)cc2OCC(=O)O)cc1, which efficacy [1] is on record?
A: -15.5%

Q: And the outcome [2]?
A: inactive

Q: What about the outcome [3] of the same compound?
A: inactive

Q: What about the outcome [4] of the same compound?
A: inactive

Q: And the outcome [5]?
A: inactive

Q: For COc1cc(CC(C)N)cc2c1OCO2 (stereo not given), which efficacy [1] is on record?
A: 23.1%

Q: What about the AC50 [2] of the same compound?
A: 35.5 µM (active)

Q: And the outcome [3]?
A: inactive

Q: What about the outcome [4] of the same compound?
A: inactive

Q: What about the AC50 [5] of the same compound?
A: 35.5 µM (active)

Q: What does the source list for NC(N)=NN=C(/C=C/c1ccc([N+](=O)[O-])o1)/C=C/c1ccc([N+](=O)[O-])o1?
A: efficacy [1]: -41.4%; AC50 [2]: 3.16 µM (active); AC50 [3]: 3.16 µM (active); outcome [4]: inactive; AC50 [5]: 3.16 µM (active)

Q: Which results are given for CN(C)CCN1C(=O)c2ccccc2N(C)c2ccccc21?
A: efficacy [1]: -25.3%; AC50 [2]: 39.8 µM (active); outcome [3]: inactive; outcome [4]: inactive; AC50 [5]: 39.8 µM (active)

Q: For CCOc1ccc2nc(S(N)(=O)=O)sc2c1, which efficacy [1] is on record?
A: 31.6%

Q: What about the outcome [2] of the same compound?
A: inactive

Q: And the outcome [3]?
A: inactive

Q: What about the outcome [4] of the same compound?
A: inactive

Q: And the outcome [5]?
A: inactive

Q: For CCCC(=O)O[C@]1(C(=O)CCl)[C@@H](C)C[C@H]2[C@@H]3CCC4=CC(=O)C=C[C@]4(C)[C@@]3(F)C(=O)C[C@@]21C, which efficacy [1] is on record?
A: 17%

Q: What about the AC50 [2] of the same compound?
A: 35.5 µM (active)

Q: What about the AC50 [3] of the same compound?
A: 20 µM (active)

Q: And the outcome [4]?
A: inactive

Q: And the AC50 [5]?
A: 20 µM (active)

Q: What does the source list for CCC1Nc2cc(Cl)c(S(N)(=O)=O)cc2S(=O)(=O)N1 (stereo not given)?
A: efficacy [1]: -28.2%; outcome [2]: inactive; outcome [3]: inactive; outcome [4]: inactive; outcome [5]: inactive

Q: Which results are given for CC(C)(Cc1c[nH]c2ccccc12)NCC(O)COc1ccccc1C#N (stereo not given)?
A: efficacy [1]: 48.7%; AC50 [2]: 35.5 µM (active); AC50 [3]: 25.1 µM (active); outcome [4]: inactive; AC50 [5]: 25.1 µM (active)

Q: With O=C(Nc1ccc([N+](=O)[O-])cc1Cl)c1cc(Cl)ccc1O as the compound, how does the efficacy [1] read?
A: 35.2%

Q: What about the AC50 [2] of the same compound?
A: 0.891 µM (active)

Q: What about the AC50 [3] of the same compound?
A: 1 µM (active)

Q: And the outcome [4]?
A: inactive

Q: And the AC50 [5]?
A: 1 µM (active)

Q: Which results are given for CCc1cc(Cl)c(OC)c(C(=O)NC[C@@H]2CCCN2CC)c1O?
A: efficacy [1]: 38.6%; AC50 [2]: 31.6 µM (active); AC50 [3]: 20 µM (active); outcome [4]: inactive; AC50 [5]: 20 µM (active)
